In PubChem BioAssay:

Assay: basal RPMI8226 mitochondrial membrane potential changes, profiling panel, cell-based, JC-1 fluorescence, 24 h, 100 nL compound (AID 1169); note: test concentration not given here
Settings: RPMI8226 myeloma, JC-1 mitochondrial potential fluorescence, higher = more signal
`O=C1O[C@@H](c2ccccc2)[C@@H](c2ccccc2)N2[C@@H](c3ccc(OCCO)cc3)[C@]3(C(=O)Nc4ccc(C#CC5(O)CCCCCC5)cc43)[C@@H](C(=O)Nc3nc4ccccc4s3)[C@H]12` gave a z-score of -0.805. `COCCCN1C(=O)[C@@]2(c3ccc([N+](=O)[O-])cc3)CC(=O)N(CC34CC5CC(CC(C5)C3)C4)[C@@H]2c2ccc(CO)cc21` gave a z-score of 0.25. In the case of `O=C1C2C=CC(C(O)c3cccs3)N(Nc3ccc([N+](=O)[O-])cc3)C2C(=O)N1c1ccccc1` (stereo unspecified), the z-score is reported as 0.569. In the case of `C=C1C(=O)C=C2CN(C(=O)c3ccccc3)[C@@](Cc3ccc(OC)cc3)(C(=O)OC)[C@@H]12`, the z-score is reported as -0.908. Compound `CCOC(=O)C[C@H]1[C@H](OC(=O)c2cc3ccccc3oc2=O)[C@@H](NC(=O)CC(C)C)c2cc(OCCCO)ccc2N1C(=O)Cc1ccc(OC)cc1` has a z-score of 0.421. `CCOC(=O)C1=CC[C@@H](c2ccccc2)N(S(=O)(=O)c2ccc(C)cc2)[C@H]1c1ccccc1I` gave a z-score of 1.14.
